Our source for the composite z-score and composite Z-score values is PubChem BioAssay.

Calls of active or inactive are those of the source.

In one test the target is Albumin (Bos taurus) (UniProt P02769). Nature of the test: bovine serum albumin binders on microarray, profiling panel, artefact control for SMM control protein annotation, biochemical, small-molecule microarray, Alexa647 label, 635/667 nm fluorescence (AID 1118).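 Also: score merges 667 nm emission intensity and signal-to-noise per printed compound spot.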 The conditions noted are these: BSA-A647 binding, fluorescence 635 nm, higher = more signal.
Sequence of Albumin (Bos taurus) (P02769 whole entry, looked up): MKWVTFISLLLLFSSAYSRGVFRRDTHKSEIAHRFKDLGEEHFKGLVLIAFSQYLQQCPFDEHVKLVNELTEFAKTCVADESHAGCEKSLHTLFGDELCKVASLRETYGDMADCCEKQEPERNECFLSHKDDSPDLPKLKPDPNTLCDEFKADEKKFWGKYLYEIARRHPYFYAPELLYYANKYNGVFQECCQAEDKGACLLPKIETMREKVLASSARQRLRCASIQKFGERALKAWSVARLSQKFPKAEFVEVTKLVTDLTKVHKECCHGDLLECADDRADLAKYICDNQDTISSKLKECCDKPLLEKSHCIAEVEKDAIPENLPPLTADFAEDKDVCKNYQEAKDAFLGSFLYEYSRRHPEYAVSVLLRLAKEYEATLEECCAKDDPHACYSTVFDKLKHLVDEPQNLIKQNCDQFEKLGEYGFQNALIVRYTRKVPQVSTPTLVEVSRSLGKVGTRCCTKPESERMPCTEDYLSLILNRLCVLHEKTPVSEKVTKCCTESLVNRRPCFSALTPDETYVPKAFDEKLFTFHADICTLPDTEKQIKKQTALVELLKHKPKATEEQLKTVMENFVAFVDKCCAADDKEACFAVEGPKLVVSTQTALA
Test [1] in a line: small-molecule microarray binders of probe aXIP, primary screen, biochemical, NeuroSMM set, 635/667 nm fluorescence (AID 1119).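 Also: probe is the protein aXip251-270 applied at 1 µg/mL to compound-printed slides; binding of probe to printed compounds measured as 667 nm fluorescence plus signal to noise.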 The conditions noted are these: higher = more signal, called active from +8 up or from −8 down.
Test [2] can be described thus: small-molecule binders of probe aNOTCH3, primary screen, biochemical, small-molecule microarray, 635/667 nm fluorescence (AID 1120).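 Also: probe is a biotin-tagged antibody raised against NOTCH3 rather than NOTCH3 protein; score merges spot fluorescence near 667 nm with spot signal to noise.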 The conditions noted are these: higher = more signal.
Test [3] in a line: small-molecule binders of probe aNOTCH2, primary screen, biochemical, small-molecule microarray, 635/667 nm fluorescence (AID 1121).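 Also: score merges feature fluorescence read at 667 nm with its signal to noise.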 The conditions noted are these: higher = more signal.
In test [4] the target is Carbonic anhydrase 2 (Homo sapiens) (UniProt P00918). Nature of the test: CAII small-molecule binders, profiling panel, biochemical, small-molecule microarray, Alexa647-labelled CAII (AID 1122). The settings on record: CAII-A647 binding fluorescence, higher = more signal.
Test [5] can be described thus: COS7 lysate on small-molecule microarray, probe aHis, 635 nm (AID 1123).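 Also: z-score combines 667nm fluorescence intensity with signal-to-noise per printed compound spot.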 The settings on record: COS7 cell lysate, fluorescence, higher = more signal.
Test [6] is described as follows: compound binding in COS7 lysate, probe aLAP1, primary screen, cell lysate, small-molecule microarray (AID 1124).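 Also: lysate comes from COS7 cells expressing LAP1 and is applied at 0.3 µg/mL; score merges spot fluorescence near 667 nm with signal-to-noise over triplicate slides.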 The conditions noted are these: probe aLAP1, fluorescence, higher = more signal.
In a further test the test system is Sam68 (KHDRBS1). Nature of the test: Sam68 small-molecule binders, primary screen, biochemical, small-molecule microarray, 635 nm fluorescence (AID 1125).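 Also: score merges 667 nm channel intensity with signal to noise over triplicate slides.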 The conditions noted are these: small-molecule microarray binding, higher = more signal.
For test [7], the system named is Chordin-like protein 2 (CHRDL2). Nature of the test: CHRDL2 small-molecule binders, primary screen, biochemical, small-molecule microarray, 635 nm fluorescence (AID 1126).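 Also: printed compound slides probed with Chrdl2 protein at 4 µg/mL for 1 h at 4 C; score merges 667 nm emission intensity with signal to noise over three replicate slides.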 The settings on record: small-molecule microarray binding, fluorescence 635 nm; higher = more signal.
In test [8] the target is Concanavalin-A (Canavalia ensiformis) (UniProt P02866). Nature of the test: ConA small-molecule binders, primary screen, artefact control for SMM control protein annotation, biochemical, small-molecule microarray, Alexa647 label, 635 nm (AID 1127).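 Also: z combines 667 nm emission intensity with signal-to-noise across three replicate slides.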 The settings on record: ConA-A647 binding fluorescence, higher = more signal.
Sequence of Concanavalin-A (Canavalia ensiformis) (P02866 whole entry, looked up): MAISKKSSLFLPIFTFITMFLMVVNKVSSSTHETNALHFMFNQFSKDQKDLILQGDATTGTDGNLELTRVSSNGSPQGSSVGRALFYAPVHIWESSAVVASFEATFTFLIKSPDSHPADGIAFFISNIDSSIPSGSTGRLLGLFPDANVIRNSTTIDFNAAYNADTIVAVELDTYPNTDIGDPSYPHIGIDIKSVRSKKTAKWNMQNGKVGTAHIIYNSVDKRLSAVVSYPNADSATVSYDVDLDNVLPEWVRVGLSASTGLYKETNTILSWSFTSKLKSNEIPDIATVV

With `CCN(CC)c1ccc(N2CC=CC34O[C@@H]5C=CCCOC(=O)C5[C@H]3C(=O)N(C(C)CO)[C@@H]4C2=O)cc1` (stereo not given in full), the composite z-score is 0.653 in the test with Albumin (Bos taurus); 0.102 in test [2]; -0.159 in test [3]; 0.835 in test [4]; -0.806 in test [5]; 0.385 in test [6]. In addition, the composite z-score in the test with Sam68 (KHDRBS1) was -0.304; in [7] it was -0.0271; in [8], -0.361. The composite Z-score in [1] was 0.195 (inactive).
Turning to `COC(=O)[C@@]1(Cc2ccccc2)[C@H]2c3cc(C(=O)N(C)C)n(CCO)c3C[C@H]2CN1C(=O)c1ccccc1`, the composite z-score in the test with Albumin (Bos taurus) came to 1.04; in test [2], 0.0259; in [3], 0.19; in [4] it was 0.958; in test [5] it was 3.13; in test [6], 0.877. In addition, the results for the composite z-score (in the test on Sam68 (KHDRBS1); in [7]; in test [8]) were 1.24, -1.44 and 1.2, respectively. In addition, the composite Z-score in [1] was 0.335 (inactive).
With `CC(C)NC(=O)[C@@]1(C)c2ccccc2C(=O)N(Cc2ccccc2)[C@H]1c1ccc(CO)cc1`, the composite z-score with Albumin (Bos taurus) is 0.489; in test [2] it was -0.432; in [3], -0.153; in test [4] it was 0.692; in test [5], 1.86; in [6], 0.329. Also, the composite z-score in the test with Sam68 (KHDRBS1) was 0.696; in test [7], -1.6; in [8] it was 0.537. In addition, in test [1], the composite Z-score is -0.621 (inactive).
As to `COCCCNC(=O)[C@@]1(CCC(=O)OC(C)(C)C)COC(c2ccc(OCCCO)cc2)=N1`, the composite z-score with Albumin (Bos taurus) was 0.483; in [2] it was 0.133; in [3], -0.0485; in test [4] it was 0.619; in test [5], 3; in test [6], 0.504. Moreover, the composite z-score with Sam68 (KHDRBS1) was 1.28; in test [7], -0.42; in test [8], 0.286. In addition, the composite Z-score in test [1] is 0.507 (inactive).
Turning to `C=CCC(OC(C)=O)[C@@H]1[C@@H](N(Cc2ccc(-c3ccccc3)cc2)C(=O)c2cccc3ccccc23)c2cc(OCCCO)ccc2N1C(=O)Cc1ccc(OC)cc1` (stereo not given in full), the composite z-score with Albumin (Bos taurus) is -0.276; in [2], 0.222; in test [3] it was 0.0092; in [4] it was -0.208; in [5], -0.212; in test [6], -0.338. In addition, the composite z-score with Sam68 (KHDRBS1) is -0.205; in test [7], 0.475; in test [8], -0.0975. Besides, in test [1], the composite Z-score is -0.064 (inactive).
Consider `[N-]=[N+]=Nc1ccccc1[C@@H]1OC(c2ccc(OCCCO)cc2)=N[C@]1(CCS(=O)(=O)c1ccccc1)C(=O)NCC(O)CO` (stereo not given in full), for which the composite z-score in the test with Albumin (Bos taurus) was 0.91; in [2], -0.023; in [3], 0.014; in test [4], 0.564; in [5], 2.5; in [6] it was 0.649. Moreover, the composite z-score in the test with Sam68 (KHDRBS1) is 0.885; in test [7], -0.165; in [8], 0.998. Also, the composite Z-score in [1] is 0.339 (inactive).
As to `CC(C)[Si](C#CCCc1ccccc1)(O[C@H](c1ccccc1)c1cn(Cc2ccccc2)nn1)C(C)C`, the composite z-score in the test with Albumin (Bos taurus) is 0.246; in [2], 0.073; in test [3], -0.115; in [4], 0.204; in test [5] it was 1.12; in test [6] it was 0.0218. For the same compound, the composite z-score in the test with Sam68 (KHDRBS1) was 1.02; in test [7], 0.721; in test [8] it was 0.949. Besides, the composite Z-score in [1] is 0.546 (inactive).
Turning to `COCCCNC(=O)[C@@H]1c2ccccc2C(=O)N(Cc2ccc(OC(F)(F)F)cc2)[C@H]1c1ccc(CO)cc1`, the composite z-score with Albumin (Bos taurus) was 0.348; in test [2] it was -0.0074; in [3], -0.174; in test [4] it was 0.529; in test [5] it was 1.22; in test [6] it was 1.28. Further, the composite z-score in the test with Sam68 (KHDRBS1) was 0.859; in test [7], 0.286; in test [8], 0.874. For the same compound, in test [1], the composite Z-score was -0.274 (inactive).
Regarding `C=CCOC(=O)[C@@H]1[C@H]2C(=O)O[C@H](c3ccccc3)[C@H](c3ccccc3)N2[C@H](c2ccc(OCCOC(=O)[C@H]3C[C@H]4C(=O)N[C@@H](CCCCN(C)C)C(=O)N4[C@H]3c3ccc(O)cc3)cc2)[C@@]12C(=O)Nc1ccc(I)cc12`, the composite z-score with Albumin (Bos taurus) was -0.839; in [2], 0.0006; in [3], -0.0698; in [4], 0.426; in test [5], 1.95; in test [6], 0.148. Further, the composite z-score in the test with Sam68 (KHDRBS1) worked out at 1.29; in test [7] it was 1.1; in test [8] it was 1.15. Besides, the composite Z-score in test [1] is 0.929 (inactive).
As to `C=C1C(=O)C=C2CN(C(=O)c3ccccc3)[C@@](Cc3ccc(OC)cc3)(C(=O)OC)[C@@H]12`, the composite z-score with Albumin (Bos taurus) was 1.07; in test [2], 0.711; in [3] it was 0.11; in test [4] it was 0.523; in [5] it was 3.32; in test [6], 0.471. Also, the values for the composite z-score (in the test on Sam68 (KHDRBS1); in [7]; in test [8]) were 1.3, -0.639 and 1.14, respectively. Further, the composite Z-score in test [1] is 0.579 (inactive).
Consider `O=C1C2C=CC(C(O)c3c(F)cccc3Cl)N(Nc3ccc([N+](=O)[O-])cc3)C2C(=O)N1c1ccccc1` (stereo not given), for which the composite z-score in the test with Albumin (Bos taurus) was 0.589; in test [2], 0.465; in test [3], -0.037; in test [4] it was 0.804; in [5] it was 2.83; in [6] it was 1.43. Moreover, the composite z-score with Sam68 (KHDRBS1) came out at 1.3; in [7], 0.268; in test [8] it was 1.11. In addition, the composite Z-score in test [1] is -0.0608 (inactive).
With `O=C(NC1CC1)[C@@H]1c2ccccc2C(=O)N(CC23CC4CC(CC(C4)C2)C3)[C@H]1c1ccc(CO)cc1`, the composite z-score was 0.654 with Albumin (Bos taurus); 0.183 in [2]; -0.0495 in [3]; 0.388 in [4]; 2.18 in [5]; 0.99 in test [6]. Moreover, the composite z-score was 1.31 in the test on Sam68 (KHDRBS1), 1.16 in test [7] and 1.16 in test [8]. The composite Z-score in test [1] was -0.0662 (inactive).
As for `C=CCC(OC(C)=O)[C@@H]1[C@@H](N(Cc2ccc(-c3cccc(C(F)(F)F)c3)o2)C(=O)c2ccc(-c3ccccc3)cc2)c2cc(OCCCO)ccc2N1C(=O)c1ccc2ccccc2c1` (stereo not given in full), the composite z-score with Albumin (Bos taurus) was -0.192; in test [2], 0.0445; in test [3] it was -0.0707; in test [4] it was 0.323; in [5] it was 0.234; in [6], -0.376. The composite z-score was -0.689 in the test on Sam68 (KHDRBS1), 0.0823 in test [7] and -0.654 in [8]. Besides, the composite Z-score in test [1] is -0.0127 (inactive).
For the compound `O=C1O[C@@H](c2ccccc2)[C@@H](c2ccccc2)N2[C@@H](c3ccc(OCCO)cc3)[C@]3(C(=O)Nc4ccc(C#CCCO)cc43)[C@@H](C(=O)O)[C@H]12`, the composite z-score in the test with Albumin (Bos taurus) came to 0.559; in test [2], 0.955; in test [3], 0.516; in test [4], 0.746; in [5] it was 2.2; in test [6] it was 0.636. For the same compound, the values for the composite z-score (in the test on Sam68 (KHDRBS1); in [7]; in [8]) were 1.28, 1.02 and 1.15, respectively. Further, in test [1], the composite Z-score is 0.919 (inactive).
As for `CCCN1C(=O)[C@@]2(c3ccc([N+](=O)[O-])cc3)CC(=O)N(CC34CC5CC(CC(C5)C3)C4)[C@@H]2c2ccc(CO)cc21`, the composite z-score with Albumin (Bos taurus) was 0.391; in [2] it was 0.056; in test [3], -0.199; in test [4] it was 0.302; in [5] it was 0.634; in [6], -0.193. For the same compound, the composite z-score is -0.83 in the test with Sam68 (KHDRBS1), -0.229 in test [7] and 0.0674 in test [8]. Moreover, the composite Z-score in test [1] was -0.316 (inactive).
`CC(C)(C)N1CC=CC23O[C@@H]4C=CCOC(=O)[C@@H]4[C@H]2C(=O)N(CCO)[C@@H]3C1=O` (stereo not given in full): the composite z-score with Albumin (Bos taurus) was 0.439; in test [2] it was -0.446; in [3], -0.196; in [4], 0.671; in test [5], 1.95; in [6] it was -0.719. For the same compound, the composite z-score in the test on Sam68 (KHDRBS1) was -0.738; in [7] it was -2.63; in test [8], -0.634. Moreover, the composite Z-score in test [1] is 0.256 (inactive).
As to `C=CC[C@@]1(C(=O)N(C)C)N=C(c2ccc(OCCCO)cc2)O[C@@H]1c1ccccc1CN=[N+]=[N-]`, the composite z-score was 0.738 in the test with Albumin (Bos taurus); 0.438 in test [2]; 0.0674 in test [3]; 0.397 in test [4]; 2.48 in [5]; 0.71 in test [6]. In addition, the results for the composite z-score (in the test with Sam68 (KHDRBS1); in [7]; in test [8]) were 1.33, -0.201 and 1.12, respectively. In addition, in [1], the composite Z-score is 0.153 (inactive).
